From PubChem BioAssay AID540280 (National Center for Advancing Translational Sciences (NCATS), 2011)
The other results are listed elsewhere or left out. Active and inactive are the calls of the source. Calls come from the whole dose curve.

The molecules below were run against DNA polymerase beta (Homo sapiens) (UniProt P06746) (assay: Inhibitors of DNA Polymerase Beta: Hit validation). Conditions: Pol beta primer extension/strand displacement, fluorescence kinetic.
Text: The base excision repair system in human cells is a target for therapeutic modulation of the response to irradiation treatment and DNA-damaging drugs. A key enzyme in this system is the bi-functional DNA polymerase known as DNA polymerase Beta (Pol Beta). The following is a homogeneous kinetic assay to study the primer extension and strand-displacement reaction catalyzed by pol beta.
A stepwise description of the 1536-well assay is shown in next Table. Three microliters of reagents (buffer in column 3 and 4 as negative control and 10 nM Pol beta in columns 1, 2, and 5-48) was dispensed into 1,536-well black solid-bottomed plate. Compounds (23 nL) were transferred via Kalypsys pin tool equipped with 1536-pin array (10 nL slotted pins, V&P Scientific, San Diego, CA). The plates were incubated for 15 min at room temperature, and 1 uL substrate (50 nM final concentration) were added to start the reaction and immediately read at 0 min read on Viewlux reader. The plate were further incubated for 10 min at room temperature, and then read on Viewlux again. Throughout the screen, reagent bottle and all liquid lines were chilled and made light-tight to minimize reagent degradation. All screening operations were performed on a fully integrated robotic system (Kalypsys, San Diego, CA) containing one RX-130 and two RX-90 anthropomorphic robotic arms (Staubli, Duncan, SC). Library plates were screened starting from the lowest and proceeding to the highest concentration, and a double-dipping step of the highest concentration was required to access higher concentrations of compounds. Vehicle-only plates, with DMSO being pin-transferred to the entire column 5-48 compound area, were inserted uniformly at the beginning and the end of each library in order to monitor for and record any shifts in the background, which can be affected by reagent dispensers or loss in enzyme activity overtime. Screening data were corrected, normalized, and concentration-effect relationships were derived by using publicly-available curve fitting algorithms developed in-house (http://ncgc.nih.gov/pub/openhts). A four parameter Hill equation was fitted to the concentration-response data by minimizing the residual error between the modeled and observed responses.
Potency is the fitted concentration of half-maximal effect.

Potency, active:
O=C(Nc1ccc(S(=O)(=O)Nc2nccs2)cc1)c1cc(-c2ccncc2)nc2ccccc12 25.1 µM, COc1cc([C@H](Cc2ccccc2)NC(C)=O)oc(=O)c1 28.2 µM, Cc1ccc(C(=O)Oc2coc(CSc3nnc(NC(=O)c4cccs4)s3)cc2=O)cc1C 31.6 µM, COc1ccc(Cc2nnc(NC(=O)Cc3cccs3)s2)cc1 6.31 µM, Cc1c(CCC(=O)O)c(=O)oc2c(C)c(OCc3ccccc3Cl)ccc12 12.6 µM, Cc1ccc2nc(-c3ccncc3)cc(C(=O)Nc3ccc(OC(F)F)cc3)c2c1 35.5 µM, Cc1c(CC(=O)N2CCN(C(=O)C3COc4ccccc4O3)CC2)c(=O)oc2c(O)c(O)ccc12 (configuration not stated) 2.24 µM
